PubChem BioAssay (NCATS)
Results filed as inconclusive are left out. Where a call stands in place of a potency, no number is given. Calls of active or inactive are those of the source. Unless noted, calls follow the shape of the full dose curve.

What was measured:
[1] = qHTS for Inhibitors of the Functional Ribonucleoprotein Complex (vRNP) of Lassa (LASV) Arenavirus: Viability assay - alamar blue signal for LASV Primary Screen (AID 1347083; calls by dose curve; tested in HEK293 reporter line; also: nearly all actives have a fitted effect of over 80% in size)
[2] = qHTS for Inhibitors of the Functional Ribonucleoprotein Complex (vRNP) of Lymphocytic Choriomeningitis Arenaviruses (LCMV): Viability assay - alamar blue signal for LCMV Primary Screen (AID 1347085; calls by dose curve; tested in HEK293 reporter line; also: nearly all actives have a fitted effect of over 80% in size)
[3] = biological target: Nucleoprotein (Lymphocytic choriomeningitis virus (strain Armstrong)) (UniProt P09992); test: qHTS for Inhibitors of the Functional Ribonucleoprotein Complex (vRNP) of Lymphocytic Choriomeningitis Arenaviruses (LCMV): LCMV Primary Screen - GLuc reporter signal (AID 1347086); also: nearly all actives have a fitted effect of over 70% in size
Nucleoprotein (Lymphocytic choriomeningitis virus (strain Armstrong)), sequence (P09992 whole entry, looked up): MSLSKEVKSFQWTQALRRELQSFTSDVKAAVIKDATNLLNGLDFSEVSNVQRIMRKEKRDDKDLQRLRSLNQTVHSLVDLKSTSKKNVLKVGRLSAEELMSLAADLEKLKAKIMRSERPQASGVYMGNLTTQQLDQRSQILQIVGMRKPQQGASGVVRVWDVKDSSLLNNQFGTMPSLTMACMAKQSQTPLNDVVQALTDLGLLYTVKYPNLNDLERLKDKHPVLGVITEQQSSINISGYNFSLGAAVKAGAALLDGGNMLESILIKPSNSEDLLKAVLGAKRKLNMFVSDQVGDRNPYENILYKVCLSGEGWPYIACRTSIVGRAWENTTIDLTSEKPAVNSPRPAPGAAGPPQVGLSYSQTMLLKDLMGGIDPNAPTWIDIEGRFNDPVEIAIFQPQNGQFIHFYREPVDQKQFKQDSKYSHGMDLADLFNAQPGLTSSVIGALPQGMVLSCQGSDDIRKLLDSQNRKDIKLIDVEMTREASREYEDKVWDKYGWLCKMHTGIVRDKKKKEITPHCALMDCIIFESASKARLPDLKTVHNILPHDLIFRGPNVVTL
Potency is read from the fitted curve at half-maximal effect.

## CCc1cncnc1N1CCN(Cc2nc3ccc(C(F)(F)F)cc3[nH]2)CC1
[1]
  Potency: inactive
[2]
  Potency: inactive

## CCCCc1nc2cc(C=CC(=O)NO)ccc2n1CCN(CC)CC
[1]
  Potency: 6.85 µM (active)
[2]
  Potency: 7.69 µM (active)

## O=C(Nc1cc(Cl)cc2c1[nH]c1cnccc12)c1cccnc1
[1]
  Potency: 21.7 µM (active)
[2]
  Potency: 24.3 µM (active)

## CC[C@@H]1C(=O)N(C)c2cnc(Nc3ccc(C(=O)NC4CCC(N5CCN(CC6CC6)CC5)CC4)cc3OC)nc2N1C(C)C (stereo partly specified)
[1]
  Potency: 0.0968 µM (active)
[2]
  Potency: 0.0968 µM (active)

## COc1ccc(C2=N[C@H](c3ccc(Cl)cc3)[C@H](c3ccc(Cl)cc3)N2C(=O)N2CCNC(=O)C2)c(OC(C)C)c1
[1]
  Potency: inactive
[2]
  Potency: inactive
[3]
  Potency: inactive

## CCCCCCCC(=O)OCC(O)CO (stereo unspecified)
[1]
  Potency: inactive
[2]
  Potency: inactive
[3]
  Potency: inactive

## Cn1cnc(CCN)c1
[1]
  Potency: inactive
[2]
  Potency: inactive
[3]
  Potency: inactive

## Cn1c(=O)n(-c2ccc(C(C)(C)C#N)cc2)c2c3cc(-c4cnc5ccccc5c4)ccc3ncc21
[1]
  Potency: 0.0343 µM (active)
[2]
  Potency: 0.0611 µM (active)
[3]
  Potency: 0.0685 µM (active)

## CC(NCc1ccc2c(c1)nc(NC(=O)c1ccc(-c3cn[nH]c3)s1)n2CC(C)(C)O)C(C)(C)C (stereo unspecified)
[1]
  Potency: 0.485 µM (active)
[2]
  Potency: 1.72 µM (active)

## CCCCC(CC)COC(=O)c1ccc(N(C)C)cc1 (stereo unspecified)
[1]
  Potency: inactive
[2]
  Potency: inactive
[3]
  Potency: inactive

## CC=C1NC(=O)[C@H]2CSSCCC=C[C@H](CC(=O)N[C@H](C(C)C)C(=O)N2)OC(=O)[C@H](C(C)C)NC1=O
[1]
  Potency: 0.0968 µM (active)
[2]
  Potency: 0.0968 µM (active)

## Cc1cc(Nc2cc(N3CCN(C)CC3)nc(Sc3ccc(NC(=O)C4CC4)cc3)n2)n[nH]1
[1]
  Potency: 19.3 µM (active)
[2]
  Potency: 38.5 µM (active)

## COc1ccc(-c2ccc3c(N4CCOCC4)nc(N4C[C@@H](C)O[C@@H](C)C4)nc3n2)cc1CO
[1]
  Potency: 0.243 µM (active)
[2]
  Potency: 1.09 µM (active)

## COc1ccc2c(c1)CC[C@@H](CN(C)CC(=O)O)[C@H]2c1ccccc1
[1]
  Potency: 10.9 µM (active)
[2]
  Potency: 4.85 µM (active)

## CN1C(=O)CC[C@H]1c1cccnc1
[1]
  Potency: inactive
[2]
  Potency: inactive
[3]
  Potency: inactive

## CC(C[N+](C)(C)C)OC(N)=O (stereo unspecified)
[1]
  Potency: inactive
[2]
  Potency: inactive
[3]
  Potency: inactive

## Cc1ccc(C(N)=O)cc1Nc1nccc(-c2cn(C(C)C)c3cnccc23)n1
[1]
  Potency: 15.3 µM (active)
[2]
  Potency: 21.7 µM (active)

## CCc1cc(Nc2nccc(-c3c(-c4ccc(OC)c(C(=O)Nc5c(F)cccc5F)c4)nc4ccccn34)n2)c(OC)cc1N1CCC(N2CCN(S(C)(=O)=O)CC2)CC1
[1]
  Potency: inactive
[2]
  Potency: 21.7 µM (active)

## Cc1cc2c(cc1C1(c3ccc(C(=O)O)cn3)CC1)C(C)(C)CCC2(C)C
[1]
  Potency: inactive
[2]
  Potency: inactive
[3]
  Potency: inactive

## CCN(CC)CCOc1ccc(Nc2ncc3cc(-c4c(Cl)cccc4Cl)c(=O)n(C)c3n2)cc1
[1]
  Potency: 0.0306 µM (active)
[2]
  Potency: 0.172 µM (active)

## COc1cc2c(cc1OC)CC(=O)N(CCCN(C)C[C@H]1Cc3cc(OC)c(OC)cc31)CC2
[1]
  Potency: inactive
[2]
  Potency: inactive

## COc1cc(OC2CCN(C)CC2)ccc1Nc1ncc2c(n1)n(C1CCCC1)c(=O)n2C
[1]
  Potency: 24.3 µM (active)
[2]
  Potency: 17.2 µM (active)

## Nc1nc2ccc([N+](=O)[O-])cc2s1
[1]
  Potency: inactive
[2]
  Potency: inactive

## COc1cc2c(Oc3ccc(NC(=O)C4(C(=O)Nc5ccc(F)cc5)CC4)cc3F)ccnc2cc1OCCCN1CCOCC1
[1]
  Potency: 21.7 µM (active)
[2]
  Potency: 21.7 µM (active)

## CCCS(=O)(=O)Nc1ccc(F)c(C(=O)c2c[nH]c3ncc(Cl)cc23)c1F
[1]
  Potency: 12.2 µM (active)
[2]
  Potency: 2.73 µM (active)

## CC(=O)OCCN1C(=O)c2c(C)nc3ccc(S(=O)(=O)N4CCOCC4)cc3c2C1=O
[1]
  Potency: inactive
[2]
  Potency: inactive

## CC1(O)CC(c2nc(-c3ccc4ccc(-c5ccccc5)nc4c3)c3c(N)nccn23)C1 (stereo unspecified)
[1]
  Potency: 5.44 µM (active)
[2]
  Potency: 3.85 µM (active)

## Cc1ccc(C(=O)Nc2ccc(CN3CCN(C)CC3)c(C(F)(F)F)c2)cc1C#Cc1cnc2cccnn12
[1]
  Potency: 1.22 µM (active)
[2]
  Potency: 3.43 µM (active)

## Cc1[nH]c2ccccc2c1CCNCc1ccc(C=CC(=O)NO)cc1
[1]
  Potency: 0.863 µM (active)
[2]
  Potency: 0.863 µM (active)

## CNC(=O)c1cc(Oc2ccc(NC(=O)Nc3cc(C(C)(C)C)nn3-c3ccc4ncccc4c3)c(F)c2)ccn1
[1]
  Potency: 19.3 µM (active)
[2]
  Potency: 24.3 µM (active)

## O=C(NC1CCNCC1)c1[nH]ncc1NC(=O)c1c(Cl)cccc1Cl
[1]
  Potency: 0.769 µM (active)
[2]
  Potency: 0.968 µM (active)
[3]
  Potency: 1.93 µM (active)

## OCCCc1ccccc1
[1]
  Potency: inactive
[2]
  Potency: inactive
[3]
  Potency: inactive

## CC(=O)N[C@@H](CCC(N)=O)C(=O)O
[1]
  Potency: inactive
[2]
  Potency: inactive
[3]
  Potency: inactive

## S=c1[nH]c2ccccc2s1
[1]
  Potency: inactive
[2]
  Potency: inactive
[3]
  Potency: inactive

## CC[C@@H](C)[C@H](NC(=O)[C@H](CC1CCCCC1)NC(=O)c1ccno1)C(=O)N1CCC2(CCc3ccccc32)CC1
[1]
  Potency: inactive
[2]
  Potency: inactive
[3]
  Potency: inactive

## CN(c1ncccc1CNc1nc(Nc2ccc3c(c2)CC(=O)N3)ncc1C(F)(F)F)S(C)(=O)=O
[1]
  Potency: 24.3 µM (active)
[2]
  Potency: 34.3 µM (active)

## CN(C(=O)C(Cl)Cl)c1ccc(OC(=O)c2ccco2)cc1
[1]
  Potency: inactive
[2]
  Potency: inactive
[3]
  Potency: inactive

## C1=CCOCc2cc(ccc2OCCN2CCCC2)Nc2nccc(n2)-c2cccc(c2)OCC1
[1]
  Potency: 7.69 µM (active)
[2]
  Potency: 24.3 µM (active)

## CC(C)c1ccc(Cn2ccc3c4c(N)nc(NC5CC5)nc4ccc32)cc1
[1]
  Potency: 7.69 µM (active)
[2]
  Potency: 7.69 µM (active)

## O=C(C=Cc1ccc(/C=C/C(=O)Nc2ccc(C3=NCCN3)cc2)cc1)Nc1ccc(C2=NCCN2)cc1
[1]
  Potency: inactive
[2]
  Potency: inactive
[3]
  Potency: inactive

## CCCCCCCc1ccc(CCc2cccc(O)c2C(=O)O)cc1
[1]
  Potency: inactive
[2]
  Potency: inactive
[3]
  Potency: inactive

## CN(C)C1CCN(C(=O)c2ccc(NC(=O)Nc3nc(N4CCOCC4)nc(N4CCOCC4)n3)cc2)CC1
[1]
  Potency: 0.0685 µM (active)
[2]
  Potency: 0.0611 µM (active)
[3]
  Potency: 0.0968 µM (active)
